This note sets out measurements from PubChem BioAssay (EPA / NIEHS).

The structures appear in SMILES notation. Inconclusive results are not listed. The source made the active and inactive calls. How the source made its calls: active means hit-call score of the fitted dose curve at least 0.9, where 1 is the maximum; inconclusive means response in the unintended direction; inactive means score below 0.9.

The test can be described thus: TOX21_p53_BLA_p3_viability: Viability Assessment in the Tox21 HCT-116 p53 Agonism Beta-lactamase Assay, Phase 3 (AID 2283593).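 Further: cells exposed to compound for 16 h before reading.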 From the text: TOX21_p53_BLA_p3 is a cell-based, single-readout assay that uses HCT116, a human intestinal cell line, […] in a 1536-well plate.TOX21_p53_BLA_p3_viability is an assay readout measuring cellular ATP content and detected with CellTiter-Glo Luciferase-coupled ATP quantitation.TOX21_p53_BLA_p3_viability used a type of viability reporter where loss-of-signal activity can be used to understand changes in the cell viability. Furthermore, this assay endpoint can be referred to as a secondary readout, because this assay has produced multiple assay endpoints where this one serves a viability function. To generalize the intended target to other relatable targets, this assay endpoint is annotated to the cell cycle intended target family, where the subfamily is cytotoxicity.
Thawing Method: Place 14 mL of pre-warmed thaw medium into a 15 mL of conical tub. Remove the vial of cells to be thawed from liquid nitrogen and thaw rapidly by placing at 37C in a water bath with gentle agitation for 1-2 minutes. Decontaminate the vial by wiping with 70% ethanol before opening in a biological safety cabinet. Transfer the vial contents drop-wise into 14 mL of thaw medium in a sterile 15-mL conical tub. Centrifuge cells at 900 rpm for 4 minutes and resuspend in thaw medium. Transfer contents to the T75 tissue culture flask containing Thaw Medium and place flask in a humidified 37C/5% CO2 incubator. Switch to growth medium at first passage.Propagation Method: Aspirate medium, rinse once in DPBS, add 0.25% Trypsin/EDTA and swirl to coat the cell evenly. Add an equal volume of Growth Medium to inactivate Trypsin after 2-3 minutes incubation at 37C. Centrifuge cells at 900 rpm for 4 minutes and resuspend in growth medium. Cell should be passage or fed at least twice a week.Assay Protocol: Harvest cells from culture in growth medium and resuspend in assay medium. 2.2 Dispense 4000 cells/5 uL/well into 1536-well black/clear bottom plates using a Multidrop dispenser. After the cells were incubated at 37C for 5 hours, 23 nL of compounds dissolved in DMSO were transferred to the assay plate by a PinTool resulting in a 217-fold dilution. Incubate the plates for 16 hours at 37C, 5% CO2. Add 1 uL of 6X LiveBLAzer FRET B/G (CCF4-AM) Substrate Mixture to each well using a BioRAPTR dispenser and incubate the plates at room temperature for 2 hours. Measure fluorescence intensity at 460 and 530 nm emission and 405 nm excitation by an Envision detector. Data is expressed as the ratio of 460nm/530nm emissions. Add 4 uL of Cell-titer Glo to each well using BioRAPTR and incubate the plates at room temperature for […]. For cell viability readout that measures cytotoxicity, 4 ul/well of CellTiter-Glo reagent was added into the assay plates using a Flying Reagent Dispenser. After 30 min incubation at room temperature, the luminescence intensity in the plates was measured using a ViewLux plate reader.
Regarding `CC1CN(c2ccccc2)NC1=O` (stereo not given), the result was inactive.

On to `CC(CCc1ccc(O)cc1)NCCc1ccc(O)c(O)c1` (stereo not given), for which the result was inactive.

As to `O=C(OCCO)c1ccccc1O`, the compound was classed as inactive.

For the compound `C[N+]1(C)CCCC(OC(=O)C(O)(c2ccccc2)c2ccccc2)C1` (stereo not given), the result was inactive.

In the case of `O=C(CO)[C@@H](O)[C@H](O)[C@@H](O)C(=O)O`, the call was inactive.

Turning to `CC1=C2[C@H](/C=C(\C)C(=O)O)CC[C@@H](C)[C@H]2CC1`, the call was inactive.

As for `COc1cc(N)c(Cl)cc1C(=O)NC1CCN(CCCOc2ccc(F)cc2)CC1OC` (stereo not given), the result was inactive.

For the compound `OCCN1CCN(CCCN2c3ccccc3Sc3ccc(Cl)cc32)CC1`, the call was inactive.

On to `COCCOC(=O)C1=C(C)NC(C)=C(C(=O)OC/C=C/c2ccccc2)C1c1cccc([N+](=O)[O-])c1` (stereo not given), for which the outcome was inactive.

As for `Cc1cc(O)c2c(O)c3c(O)cccc3cc2c1`, the compound was called inactive.

In the case of `CCCCCC1Nc2cc(C(F)(F)F)c(S(N)(=O)=O)cc2S(=O)(=O)N1` (stereo not given), the outcome was inactive.

Consider `CSCC[C@H](NC(=O)[C@H](Cc1ccc(OS(=O)(=O)O)cc1)NC(=O)[C@@H](N)CC(=O)O)C(=O)NCC(=O)N[C@@H](Cc1c[nH]c2ccccc12)C(=O)N[C@@H](CCSC)C(=O)N[C@@H](CC(=O)O)C(=O)N[C@@H](Cc1ccccc1)C(N)=O`, for which the compound was classed as inactive.

As for `CCOc1ccccc1C(N)=O`, the result was inactive.

On to `NC(=O)c1cccc([N+](=O)[O-])c1`, for which the outcome was inactive.

`OC[C@H]1O[C@H](O[C@H]2O[C@H](CO)[C@@H](O)[C@H](O)[C@H]2O)[C@H](O)[C@@H](O)[C@@H]1O`: the compound was classed as inactive.

For `Cc1cc(N)c2ccccc2[n+]1CCCCCCCCCC[n+]1c(C)cc(N)c2ccccc21`, the call was inactive.

On to `C=CC(=O)OCCCl`, for which the outcome was inactive.

On to `O=C(Nc1ccc(S(=O)(=O)N2CCOCC2)cc1)c1cc(Cl)ccc1NS(=O)(=O)c1ccc(Cl)s1`, for which the result was inactive.

As to `NC(=O)c1ncn([C@@H]2O[C@H](CO)[C@@H](O)[C@H]2O)c1N`, the call was inactive.

A word on the AC50: it is the concentration at which the activity in the assay is half-maximal. In the case of `S=C1NC=NC2N=CNC12` (stereo not given), the AC50 was 2.33 µM (active).

For `C=CCNC1=C2C[C@@H](C)C[C@H](OC)[C@H](O)[C@@H](C)/C=C(\C)[C@H](OC(N)=O)[C@@H](OC)/C=C\C=C(/C)C(=O)NC(=CC1=O)C2=O`, the call was inactive.

Consider `Cc1oc(C)c(C(=O)Nc2ccccc2)c1C`, for which the compound was classed as inactive.

As for `Oc1ccccc1C=NCc1ccccc1`, the compound was called inactive.

In the case of `CC(C)CC(=O)CC(C)CC(C)C` (stereo not given), the result was inactive.

On to `C[C@H](O)[C@H](O)[C@H]1CNc2nc(N)[nH]c(=O)c2N1`, for which the compound was called inactive.

Take `NCC1CCC(C(=O)O)CC1` (stereo not given): the compound was classed as inactive.

For the compound `O=C1CCc2ccc(OCCCCN3CCN(c4cccc(Cl)c4Cl)CC3)cc2N1`, the AC50 was 23 µM (active).

For `NC(N)=Nc1nc(CSCCC(N)=NS(N)(=O)=O)cs1`, the call was inactive.

For `COC(=O)[C@@H](N)CS`, the compound was called inactive.

As to `Oc1ccc(Oc2ccccc2)cc1`, the outcome was inactive.

On to `Nc1nnnn1-c1ccccc1`, for which the outcome was inactive.

Regarding `CCOC(=O)C=CC(=O)O`, the result was inactive.

As to `COC(=O)c1ccccc1Cl`, the call was inactive.

As for `Cn1nnc2c(C(N)=O)ncn2c1=O`, the outcome was inactive.

As to `C[N+]1(CCCCC[N+]2(C)CCCC2)CCCC1`, the compound was classed as inactive.

In the case of `OC1(c2ccc(Cl)c(C(F)(F)F)c2)CCN(CCCC(c2ccc(F)cc2)c2ccc(F)cc2)CC1`, the AC50 is 30.7 µM (active).

For the compound `NCCCC[C@H](N)C(=O)O`, the outcome was inactive.

For the compound `CCc1nccnc1CC`, the compound was classed as inactive.

In the case of `Cc1cc(O)cc2c1O[C@](C)(CCC[C@H](C)CCC[C@H](C)CCCC(C)C)CC2`, the compound was classed as inactive.

`C1=CC2C3C=CC(C3)C2C1` (stereo not given) (tested in a mixture with another compound): the compound was classed as inactive.
